Measurements as given in PubChem BioAssay AID720533 (National Center for Advancing Translational Sciences (NCATS), 2013).
Where “and” joins values, the source holds several entries; their conditions need not be identical. Identical values can stand only once. The whole screen tested about 18,000 compounds, of which about 750 (4.2%) were called active. Another 13% or so got no clear call; they are omitted. Calls follow the shape of the full dose curve; tested in HEK293 cells. The sample as a whole holds a higher share of actives than the screen did. Some structures have more than one record in an assay (separate samples or runs), and their calls can disagree. Starred links: 1 amine or outer side, 2 acyl side, 3 side chain; linkers in the order of their positions; H or OH if unused. Positions of bridges follow the written chain, without caps; N, C: chain ends. Non-standard residues stand in square brackets, D forms with d. Residues, ends and D or L forms follow the SMILES beside them. *: point of attachment. X15 = NC1=N[C@@H]([C@H](N[*:1])C(=O)[*:2])C[C@H](O)N1; ΔAla(Z-3-ureido) = NC(=O)N/C=C(\N)C(=O)O; β3hOrn = NCCC[C@H](N)CC(=O)*; Dap = NC[C@H](N)C(=O)O

Test: qHTS for Inhibitors of binding or entry into cells for Lassa Virus
Conditions: Lassa virus pseudotyped entry inhibition, cell-based qHTS; series mostly up to 49.2 µM; activity change, negative = inhibition: at the top concentration
% is scaled to controls: 0 for no effect and ±100 for the full control effect; potency is read from the fitted curve at half-maximal effect.

Row | Structure (SMILES) | activity change, negative = inhibition | Potency
1 | C=CCC1CCC(=O)N2CCCC12 (configuration not stated) | 6.13% [at 107 µM] (inactive) | –
2 | NS(=O)(=O)c1ccc(N=Nc2c(O)[nH]c3cccc(CCc4ccncc4)c23)cc1 | 27.4% (inactive) | –
3 | C[C@H]1Cc2c(-c3ccccc3)nc3c(c2CO1)CN(S(=O)(=O)c1ccc(Cl)c2nonc12)CC3 | -12.5% [at 8.59 µM] (inactive) | –
4 | CC(=O)OCC(=O)[C@@]1(O)CCC2C3CCC4=CC(=O)CC[C@]4(C)C3C(=O)C[C@]21C (some centres not stated) | -0.0255% (inactive) | –
5 | CCCCCCc1cc2cc(OC)c(OC)cc2c2c(C(=O)OC)c(C(=O)OC)c(C(=O)OC)n12 | -14.4% [at 8.59 µM] (inactive) | –
6 | CC(O)[C@@H](N)C(=O)O (some centres not stated) | inactive | –
7 | C[C@@]12CC[C@H]3[C@@H](CC[C@]4(O)C[C@H](O)CC[C@@]34C=O)[C@]1(O)CC[C@@H]2C1=CC(=O)OC1 | – | 1.26 µM (active)
8 | CNC(=O)C[C@H]1C(=O)N(Cc2ccccc2)C[C@@H]1CSC | 7.21% (inactive) | –
9 | CCCCC/C=C\C[C@H](O)/C=C/C=C/C=C/[C@@H](O)CCCC(=O)O | 6.82% (inactive) | –
10 | CCOC(=O)CCN1C(=O)[C@@H]2[C@H]3[C@H](O)[C@H](O)CC(=NOCC(C)C)[C@@H]3CC[C@H]2C1=O | -24.6% [at 8.59 µM] (inactive) | –
11 | CCOc1ccc(NS(=O)(=O)c2ccc(N)cc2)nn1 | 2.16% (inactive) | –
12 | O[C@H]1CN(CC2CCCCC2)[C@@H](c2ccccc2)C[C@H]1n1cc(-c2ccc(F)cc2)nn1 | -22.3% (inactive) | –
13 | CC1C(O)CC2C(C(=O)O)=CO[C@@H](O[C@H]3OC(CO)C(O)C(O)C3O)C21 (some centres not stated) | -0.42% (inactive) | –
14 | COC(=O)[C@H](CC(C)C)NS(=O)(=O)c1c(F)cccc1F | 15.1% (inactive) | –
15 | CCOC(=O)C1C/C(=C\C(C)=O)c2cccc(C(F)(F)F)c2O1 (configuration not stated) | 7.88% (inactive) | –
16 | Nc1nc(-c2ccc3c(c2)C(=Cc2cc(Br)c(O)c(Br)c2)C(=O)N3)cs1 | 9.64% (inactive) | –
17 | CCC1CN(CCNC(=O)c2cccc(C)n2)Cc2cc(OC)ccc2O1 (configuration not stated) | -1.6% (inactive) | –
18 | O=C(OCc1ccccc1)c1ccc(O)cc1 | 5.78% (inactive) | –
19 | CNCC[C@H](Oc1ccc(C(F)(F)F)cc1)c1ccccc1 | – | inactive and 28.2 µM (active)
20 | O=c1c(CN2CCOc3ccc(CN4CCC(Oc5cccnc5)CC4)cc3C2)coc2ccccc12 | -25.2% (inactive) | –
21 | O=C(C1CCCCC1)N1C[C@@H](n2cc(C3CC3)nn2)[C@@H](O)C[C@@H]1c1ccccc1 | 14.9% (inactive) | –
22 | COc1cccc([C@@H]2Oc3ccc(Br)cc3C(=O)[C@H]2OC(=O)NCCc2ccc(OC)c(OC)c2)c1 | 33% (inactive) | –
23 | Cc1cnc(C(=O)N2CCOc3ccc(CN4CCCC(C(=O)c5cccnc5)C4)cc3C2)[nH]1 (configuration not stated) | -5.06% (inactive) | –
24 | NCCC[C@H](N)CC(=O)N[C@H]1CNC(=O)[C@H]([C@H]2C[C@H](O)NC(N)=N2)NC(=O)/C(=C/NC(N)=O)NC(=O)[C@H](CO)NC(=O)[C@H](CO)NC1=O (β3hOrn-[Dap]SS[ΔAla(Z-3-ureido)][X15]; lactam 1-C) | 6.4% (inactive) | –
25 | C=C(C)C1CC=C(CO)CC1 (configuration not stated) | -12% (inactive) | –
26 | COC(=O)C12C[C@H](C)C3C(C)C(c4ccccc4C31)N2C(=O)C(F)(F)F (some centres not stated) | 4.09% [at 8.59 µM] (inactive) | –

Row | Structure (SMILES) | activity change, negative = inhibition | Potency
27 | CO[C@H]1C=CO[C@@]2(C)Oc3c(C)c(O)c4c(O)c(c(/C=N/N5CCN(C)CC5)c(O)c4c3C2=O)NC(=O)/C(C)=C\C=C[C@H](C)[C@H](O)[C@@H](C)[C@@H](O)[C@@H](C)[C@H](OC(C)=O)[C@@H]1C | -2.8% (inactive) | –
28 | CC[C@H](C)[C@H](NC(=O)[C@H](CCCNC(=N)N)NC(=O)[C@H](CCCNC(=N)N)NC(=O)[C@H](CC(C)C)NC(=O)[C@H](Cc1ccccc1)NC(=O)CNC(=O)CNC(=O)[C@@H](N)Cc1ccc(O)cc1)C(=O)N[C@@H](CCCNC(=N)N)C(=O)N1CCC[C@H]1C(=O)N[C@@H](CCCCN)C(=O)N[C@@H](CC(C)C)C(=O)N[C@@H](CCCCN)C(=O)N[C@@H](Cc1c[nH]c2ccccc12)C(=O)N[C@@H](CC(=O)O)C(=O)N[C@@H](CC(N)=O)C(=O)N[C@@H](CCC(N)=O)C(=O)O | 2.04% (inactive) | –
29 | CC(C)[C@@H](CO[Si](C)(C)C(C)(C)C)N1C[C@@H](N2CCCC2)CS1(=O)=O | -10.9% (inactive) | –
30 | C[C@@H](O)[C@@H]1NC(=O)[C@H](CCCCN)NC(=O)[C@H](Cc2c[nH]c3ccccc23)NC(=O)[C@H](Cc2ccccc2)NC(=O)[C@H](Cc2ccccc2)NC(=O)[C@H](CC(N)=O)NC(=O)[C@H](CCCCN)NC(=O)[C@@H](NC(=O)[C@@H]2CCCN2)CSSC[C@@H](C(=O)N[C@@H](CCCCN)C(=O)O)NC(=O)[C@H](CO)NC(=O)[C@H](CO)NC(=O)[C@H](Cc2ccccc2)NC1=O (H-PCKNFFWKTFSSCK-OH; disulfide 2-13) | -1.87% (inactive) | –
31 | COC(=O)C1=C(C)N(Cc2ccccc2)C(=NCCc2ccccn2)NC1c1cccc(C(F)(F)F)c1 (configuration not stated) | -11.6% [at 8.59 µM] (inactive) | –
32 | COc1cccc([C@@H]2Oc3ccc(Br)cc3C(=O)[C@H]2OC(=O)NCc2ccc3c(c2)OCO3)c1 | -0.946% (inactive) | –
33 | O=C(/C=C/c1cccc(F)c1)NC1CC1 | 9.73% (inactive) | –
34 | CC1C(=O)N(Cc2cn(Cc3ccco3)nn2)CCS(=O)(=O)N1Cc1ccc(-c2cccc(CO)c2)cc1 (configuration not stated) | -19.8% (inactive) | –
35 | CCCCC/C=C\C/C=C\C/C=C\CCCCCCC(N)=O | 4.71% (inactive) | –
36 | Oc1c(Cl)cc(Cl)c(Cl)c1Cc1c(O)c(Cl)cc(Cl)c1Cl | – | 6.31 µM (active)
37 | Nc1nc2c(nc(Cl)n2C2OC(CO)C(O)C2O)c(=O)[nH]1 (configuration not stated) | -8.45% (inactive) | –
38 | CC(C)(Cc1c[nH]c2ccc(Cl)cc12)NCCOc1ccccc1OCC1CC1 | – | 28.2 µM (active)
39 | CCN(CC)CCCN=C1NC(c2ccccc2)C(C(=O)OC)=C(C)N1CC (configuration not stated) | 9.38% [at 8.59 µM] (inactive) | –
40 | Cc1csc(-c2coc3cc(O[C@@H]4O[C@H](CO)[C@@H](O)[C@@H](O)[C@H]4O)ccc3c2=O)n1 | 28% (inactive) | –
41 | CCCN(C/C=C/I)C1CCc2ccc(O)cc2C1 (configuration not stated) | 3.69% (inactive) | –
42 | O=[N+]([O-])c1ccc(CN2CC(N3CC=CC3)CS2(=O)=O)cc1 (configuration not stated) | 14.7% (inactive) | –
43 | CCCCN1C[C@H](c2ccc(Br)cc2)[C@@H](CC(=O)Nc2ccc(Br)cc2)C1=O | -23.4% (inactive) | –
44 | O=C(C1CCCCC1)N1C[C@H](O)[C@H](n2cc(-c3ccc(F)cc3)nn2)C[C@@H]1c1ccccc1 | -16.6% (inactive) | –
45 | C#C[C@]1(OC(=O)CCCCCC)CC[C@H]2[C@@H]3CCC4=CC(=O)CC[C@@H]4[C@H]3CC[C@@]21C | – | 31.6 µM (active)
46 | O=c1c(O)c(-c2ccc(O)cc2)oc2ccccc12 | -13.3% (inactive) | –
47 | COCC(=O)Nc1cc(C(=O)N2CCCC(c3ccccc3)CC2)c2c(c1)nc(-c1ccncc1)n2C (configuration not stated) | -11.7% (inactive) | –
48 | O=C(C=Cc1ccccc1)Nc1cccc(C(=O)N2CCCCC2)c1 | 28.6% (inactive) | –
49 | Cc1nnc(C(=O)NC(C)(C)c2nc(C(=O)NCc3ccc(F)cc3)c(O)c(=O)n2C)o1 | -10.3% (inactive) | –
50 | COc1ccc(-c2c(C)cc3oc(=O)cc(-c4ccccc4)c3c2C)cc1F | 8.65% (inactive) | –
51 | CC(C)=CCC[C@]1(C)[C@@H](CC=C(C)C)C[C@@]2(CC=C(C)C)C(=O)[C@]1(C(=O)C(C)C)C(=O)C(CC=C(C)C)=C2O | – | 12.6 µM (active)
52 | COc1ccc(O[C@H]2C=C[C@@H](c3ccccc3)O[C@H]2CON=C[C@@H](C)[C@H](OCc2ccccc2)C(C)C)cc1 | -25.5% [at 8.59 µM] (inactive) | –

Row | Structure (SMILES) | activity change, negative = inhibition | Potency
53 | C[C@@H]1C[C@H]2CC[C@H](O2)[C@H](C)C(=O)O[C@@H](C)C[C@@H]2CC[C@@H](O2)[C@@H](C)C(=O)O[C@H](C)C[C@H]2CC[C@H](O2)[C@H](C)C(=O)O[C@@H](C)C[C@@H]2CC[C@@H](O2)[C@@H](C)C(=O)O1 | – | 0.562 µM (active)
54 | CCCc1c2oc(C(=O)O)cc(=O)c2cc2c(=O)cc(C(=O)O)n(CC)c12 | -11.3% (inactive) | –
55 | O=C(CCN1Cc2ccccc2OC(c2ccccc2)C1)N[C@@H]1CS(=O)(=O)C[C@H]1O (some centres not stated) | -3.72% (inactive) | –
56 | Cc1ccc(-c2ncc(Cl)cc2-c2ccc(S(C)(=O)=O)cc2)cn1 | -8.61% (inactive) | –
57 | COC(=O)C(C(=O)OC)[C@@H](NC=O)c1ccccc1 | 3.12% (inactive) | –
58 | CCCCCCCC/C=C\CCCCCCCC(=O)NCC(=O)O | -9.14% (inactive) | –
59 | Nc1ncnc2c1ncn2C1CC(O)C(CO)O1 (configuration not stated) | inactive | –
60 | OCC1CCCN(c2nc3cc4c(cc3cc2CNCc2cccs2)OCO4)C1 (configuration not stated) | -0.156% (inactive) | –
61 | CC[N+](C)(CC)CCC[n+]1c(-c2ccccc2)c2cc(N)ccc2c2ccc(N)cc21 | – | 3.16 µM (active)
62 | C=C(CCN1C=C(C(=O)OCC)C(c2ccccc2)NC1=O)OC (configuration not stated) | -11% [at 8.59 µM] (inactive) | –
63 | CN(C)CCc1c[nH]c2ccc(Cn3cncn3)cc12 | inactive | –
64 | CCC1CN(CCNC(=O)c2cccnc2C)Cc2cc(OC)ccc2O1 (configuration not stated) | -1.24% (inactive) | –
65 | CCCCCCN1C[C@H](O)[C@@H](n2cc(COC(=O)c3ccccc3)nn2)C[C@H]1c1ccc(Cl)cc1 | -31.6% (inactive) | –
66 | Nc1nccc(-c2c(-c3ccc(F)cc3)ncn2CCCN2CCOCC2)n1 | 97% (inactive) | –
67 | CCCCC[C@H](O)/C=C/[C@@H]1[C@@H](CC(=O)CCC(=O)O)[C@@H](O)C[C@H]1O | -8.8% (inactive) | –
68 | O=C(NCc1ccco1)O[C@@H]1C(=O)c2cc(Br)ccc2O[C@H]1c1ccc2c(c1)OCO2 | -1.63% (inactive) | –
69 | CC1=C[C@H]2c3ccccc3C[C@H]2CO[C@]12C(=O)N(Cc1ccc(Br)cc1)c1ccccc12 | 16.7% [at 8.59 µM] (inactive) | –
70 | COc1ccc(CCNc2ncnc3sc(C(=O)N4CCCC4)c(C)c23)cc1OC | -8.35% (inactive) | –
71 | CCOC(=O)Cn1c(=O)sc2cccc(Cl)c21 | -6.52% (inactive) | –
72 | O=C(NCC1Cc2cc(F)cc(-c3cnccn3)c2O1)C1COc2ccccc2O1 (configuration not stated) | -10.2% (inactive) | –
73 | O=C(Nc1ccc(C(=O)O)c(O)c1)c1ccccc1 | -5.82% (inactive) | –
74 | COC(=O)CC1c2ccccc2C(Cc2ccc(OC)cc2)=C(C)N1C(=O)OC (configuration not stated) | 25.9% [at 8.59 µM] (inactive) and -25.2% [at 8.59 µM] (inactive) | –
75 | C=C(C(C)=O)C(O)c1cccs1 (configuration not stated) | inactive | –
76 | CCC1(C2CCN(Cc3cccnc3)CC2)NC(=O)N(CC2COc3ccccc3O2)C1=O (configuration not stated) | -0.768% (inactive) | –
77 | COc1cc(=O)n2c(c1C(=O)NC(C)c1ccco1)CCN(C(=O)c1cn3ccc(C)cc3n1)CC2 (configuration not stated) | -8.78% (inactive) | –
